Inconclusive results are not listed. A number with no mark means an inactive call. Active and inactive are the calls of the source. Unless noted, calls follow the shape of the dose curve; as a rule, active = well fitted curve in the direction sought with a large enough effect; inconclusive = small, poorly fitted or top-dose-only effect, or another doubt; inactive = no such curve, though single readings can be large; an effect the other way counts as inactive or inconclusive. Starred links: 1 amine or outer side, 2 acyl side, 3 side chain; linkers in the order of their positions; H or OH if unused. Positions of bridges follow the written chain, without caps; N, C: chain ends. Non-standard residues stand in square brackets, D forms with d. Residues, ends and D or L forms follow the SMILES beside them. ξ: configuration not given here. *: point of attachment. X3 = C[C@@H](Oc1ccc([C@H](N[*:1])C(=O)[*:2])cc1)[C@]1(/C=C\C(=O)[*:3])CO1; d(aIle) = CC[C@H](C)[C@@H](N)C(=O)O; X2 = CC(C)[C@@H](O)C(C)C(=O)*; ξNMeF = CNC(Cc1ccccc1)C(=O)O; ξT = CC(O)C(N)C(=O)O; ξS = NC(CO)C(=O)O

The nature of test [1]: HEK-293 Cancer Cell Toxicity qHTS against the NCATS CANVASS Library (AID 1347355). Also: nearly all actives have a fitted effect of over 65% in size. Also: potency is read from the fitted curve at half-maximal effect. As to outcome: series mostly up to about 46 µM. The gist of the method: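 Cells were seeded at 1000 per well and allowed to settle 4 hours at 37 degrees C before pin transfer of compounds as an 11-point series. Viability was read by CellTiter-Glo luminescence after 72 hours' exposure.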
(In general: qHTS replaces the single test concentration by a dilution series.)

In test [2] the test system is NAD(P)H diaphorase (Clostridium kluyveri). In words: Diaphorse counterscreen qHTS: Assay Interference Panel against the NCATS CANVASS Library (AID 1347362). The gist of the method:
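Clostridium kluyveri diaphorase in PBS + 0.01% Tween-20 preincubated 15 min with compounds. Resazurin and NADH then added for 5 min at room temperature in the dark; resorufin fluorescence read (ex 525, em 598).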
Background: Counterscreens check selectivity or assay interference.

Test [3] is described as follows: KB-8-5-11 Cancer Cell Toxicity qHTS against the NCATS CANVASS Library (AID 1347364). Also: nearly all actives have a fitted effect of over 75% in size. Also: potency is read from the fitted curve at half-maximal effect. A digest of the protocol: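 KB-8-5-11 cells (500/well) in DMEM + 10% FBS were exposed to compounds in an 11-point qHTS series for 72 hr at 37C, 5% CO2. Viability was read by CellTiter-Glo luminescence.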
Test [4] is described as follows: KB-3-1 Cancer Cell Toxicity qHTS against the NCATS CANVASS Library (AID 1347366). Also: nearly all actives have a fitted effect of over 75% in size. Also: potency is read from the fitted curve at half-maximal effect. The gist of the method: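 KB-3-1 cells (500 cells/well) in DMEM + 10% FBS were treated with compounds for 72 hr at 37C, 5% CO2. Viability was read as CellTiter-Glo luminescence after 10 minutes at room temperature.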
The target of test [5] is Nuclear receptor subfamily 1 group I member 3 (Homo sapiens) (UniProt Q14994). In words: qHTS for Constitutive Androstane Receptor (CAR) Antagonist screened against the NCATS CANVASS Library (AID 1347372). Also: potency is read from the fitted curve at half-maximal effect. The gist of the method: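 HepG2 cells stably carrying hCAR and CYP2B6-2.2kb luciferase reporter, 2500 cells/well, compound with 50 nM CITCO agonist for 24hr at 37C. ONE-Glo luminescence measured CAR activity; CellTiter-Fluor read viability.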

Test [6] can be described thus: DH5-alpha competent E. coli microbial cell viability qHTS against the NCATS CANVASS Library (AID 1347377). As to conditions: outcome: dose series up to 46.1 µM unless noted. The gist of the method:
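DH5-alpha E. coli suspension (0.9 OD culture diluted to 0.2 OD) exposed to compounds in an 11-point series, overnight at 37C, 5% CO2. Viability read as ATP by BacTiter-Glo luminescence after 20 min at room temperature.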

The nature of test [7]: qHTS for H2AX Agonists against the NCATS CANVASS Library (AID 1347378). A digest of the protocol:
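CHO-K1 cells were plated overnight at 37C, then exposed to compounds (concentration series, 0.76% DMSO final) for 3 hr at 37C. Lysates received Eu-cryptate anti-pH2AX (S139) and d2 anti-H2AX antibodies; after 24 hr at room temperature, TR-FRET 665/620 nm ratio was read.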

A short description of test [8]: Viability qHTS for inhibitors of the SERCaMP assay screened against the NCATS CANVASS Library (AID 1347400). Also: nearly all actives have a fitted effect of over 70% in size. Also: potency is read from the fitted curve at half-maximal effect. The gist of the method:
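SH-SY5Y-GLuc SERCaMP MJH297-derived cells (1000 cells/well) were pre-incubated 4 h at 37C, then exposed to compounds for 48 h. Viability was read as CellTiter-Glo luminescence; bortezomib served as positive control.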

Test [9] can be described thus: qHTS for inhibitors of Rabies Virus screened against the NCATS CANVASS Library (AID 1347402; calls by dose curve; also: series mostly up to about 46 µM).

Chain of Nuclear receptor subfamily 1 group I member 3 (Homo sapiens) (Q14994 whole entry, looked up): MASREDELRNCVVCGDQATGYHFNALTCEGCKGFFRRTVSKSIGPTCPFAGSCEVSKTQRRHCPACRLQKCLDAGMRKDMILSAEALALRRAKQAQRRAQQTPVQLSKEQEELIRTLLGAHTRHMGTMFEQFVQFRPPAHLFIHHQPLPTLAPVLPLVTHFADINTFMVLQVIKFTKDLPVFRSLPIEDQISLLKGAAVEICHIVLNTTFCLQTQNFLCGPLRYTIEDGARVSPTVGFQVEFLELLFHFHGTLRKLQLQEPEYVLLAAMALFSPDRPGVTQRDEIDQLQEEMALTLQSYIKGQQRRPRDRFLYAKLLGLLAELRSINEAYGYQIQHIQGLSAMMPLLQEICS

As for `CO[C@H]1[C@H](O[C@H]2CC[C@]3(C=O)[C@H]4CC[C@]5(C)[C@@H](C6=CC(=O)OC6)CC[C@]5(O)[C@@H]4CC[C@]3(O)C2)O[C@H](C)[C@H](O)[C@@H]1OC`, the Potency in [1] was 0.105 µM (active); in test [3], 0.132 µM (active); in test [4], 0.235 µM (active); in test [5], 0.295 µM (active); in test [8], 0.303 µM (active). Also, the Potency result in test [2] and in [7] was “inactive” each time. In addition, the outcome in test [6] was inactive.
As to `CC[C@]12C=CCN3CC[C@]4(C(=C(C(=O)OC)C1)Nc1ccccc14)[C@@H]32`, the Potency entry in test [2], in test [3], in [4], in [5] and in test [7] was “inactive” in each case. Moreover, the molecule was classed as inactive in test [6] and in test [9].
As for `c1ccc2nc3c(cc2c1)[nH]c1ccccc13`, the Potency result in test [1], in [2], in test [3], in test [4], in test [5] and in test [7] was “inactive” in each case. Also, the Potency result in [8] was “inactive”. Moreover, the outcome in test [6] and in [9] was inactive.
For `C/C=C1/CN2CC[C@]34C(=C(C(=O)OC)[C@H]1C[C@H]23)Nc1ccccc14`, the Potency entry in [1], in [2], in [4] and in test [7] was “inactive” in each case. The outcome in test [6] and in test [9] was inactive.
For `CO[C@@H](/C=C/CC/C=C/C(=O)O)[C@@H](O)[C@H](C)/C=C(\C)[C@H](O)[C@H](C)C(=O)CCCC1CC(=O)NC(=O)C1`, the Potency result in test [1], in [2], in [3], in test [4], in test [5] and in [7] was “inactive” each time. Also, the Potency entry in [8] is “inactive”. Further, the molecule was called inactive in test [6] and in test [9].
For the molecule `C=C[C@]12C=CCN3CC[C@@]4(c5ccccc5NC(=O)[C@@H]4C1)[C@@H]32`, the Potency entry in test [1], in test [2], in test [3], in test [4], in test [7] and in test [8] was “inactive” each time. The molecule was classed as inactive in test [6] and in test [9].
As to `CC(C)CC1C(=O)O[C@H](C(C)C)C(=O)N(C)C(CC(C)C)C(=O)O[C@@H](C(C)C)C(=O)N(C)C(CC(C)C)C(=O)O[C@H](C(C)C)C(=O)N(C)C(CC(C)C)C(=O)O[C@@H](C(C)C)C(=O)N1C` (stereo partly specified), the Potency in test [1] was 2.35 µM (active); in test [3], 9.35 µM (active); in [4], 9.35 µM (active); in test [5] it was 20.9 µM (active); in test [8] it was 42.8 µM (active). Besides, the call in [6] and in [9] was inactive. The Potency result in test [7] was “inactive”.
With `C1=C2CCCN[C@H]2C2CC1[C@H]1CCCCN1C2` (stereo partly specified), the Potency entry in test [1], in test [2], in test [3], in test [4], in test [5] and in test [7] was “inactive” throughout. The molecule was called inactive in test [6] and in test [9].
`C=C[C@H]1CN2CCc3c([nH]c4cccc(OC)c34)[C@@H]2C[C@@H]1/C(=C\OC)C(=O)OC`: the Potency in [1] is 18.7 µM (active). The Potency entry in test [2], in test [3], in test [5], in test [7] and in [8] was “inactive” each time. In addition, in test [6], the outcome was inactive.
In the case of `C[C@]12CC(O)C3[C@@H](CC[C@@H]4C[C@@H](O)CC[C@]34CO)[C@@]1(O)CC[C@@H]2C1=CC(=O)OC1` (stereo partly specified), the Potency is 3.72 µM (active) in [1]; 5.9 µM (active) in test [3]; 9.35 µM (active) in test [4]; 4.17 µM (active) in test [5]; 7.6 µM (active) in test [8]. Besides, the Potency result in test [2] and in test [7] was “inactive” throughout. The outcome in test [6] and in test [9] was inactive.
`CCCCC1CC[C@H]2CCCC(CCC)N12` (stereo partly specified): the Potency result in [1], in [2], in test [3], in [4], in test [5] and in [7] was “inactive” each time. Further, in [8], the Potency result is “inactive”. For the same molecule, the outcome in [6] and in [9] was inactive.
For `CC[C@H](C)[C@H]1NC(=O)[C@@H](NC(=O)C(C)[C@H](O)C(C)C)[C@@H](C)OC(=O)C2COC(=O)CNC(=O)/C=C\[C@]3(CO3)[C@@H](C)Oc3ccc(cc3)[C@H](NC1=O)C(=O)N(C)C(Cc1ccccc1)C(=O)NC(C(C)O)C(=O)N2` (stereo partly specified) (X2-T[d(aIle)][X3][ξNMeF][ξT][ξS]; ester 1-C; linker 3-6 via G), the Potency result in test [1], in test [2], in test [3], in [4], in [5] and in test [7] was “inactive” each time. Also, the Potency result in [8] is “inactive”. Besides, the call in test [6] and in [9] was inactive.
Regarding `C=CC(C)(C)[C@@]12C[C@H]3C(=O)N/C(=C\c4cnc[nH]4)C(=O)N3[C@@H]1Nc1ccccc12`, the Potency result in test [1], in test [2], in test [3], in test [4], in test [5] and in test [7] was “inactive” each time. For the same molecule, in [8], the Potency result is “inactive”. For the same molecule, the molecule was classed as inactive in test [6] and in test [9].

(Values after PubChem BioAssay (NCATS).)
